Many of the other results were omitted from the sample, so hits are more common in it than they were.
VACV E9 pol inh: vaccinia E9 polymerase processive synthesis inhibition; in vitro processive DNA synthesis, absorbance read-out; stronger effect = lower value; normalized absorbance, % (no concentration beside the values); 46,000 compounds, 0.94% hits; in the data active = normalized absorbance mostly below about 85%, no sharp cut-off; inactive = mostly above about 86%
Starred values were filed as active, the others as inactive.

SMILES | VACV E9 pol inh
CC(=O)Nc1nc(C2CC2)cc(-c2ccccc2)c1C#N | 85*
O=C(O)c1ccc(CS(=O)(=O)c2ccccc2)o1 | 19*
COC(=O)c1cc(=O)n(CCc2ccccc2)c(=NCCc2ccccc2)s1 | 102
COc1ccc(/C(O)=C/c2nc3ccc(C(=O)N4CCOCC4)cc3[nH]c2=O)cc1OC | 80
CN1C(=O)/C(=C/c2cn(CC(=O)N3CCOCC3)c3ccccc23)C(=O)NC1=S | 100
COC(=O)c1c(N)sc(/C(C)=C/C#N)c1C | 100
Cc1cc(N(C)Cc2ccccc2)ncn1 | 103
Cc1ccc(CSc2nc3ccccc3c(=O)n2Cc2ccccc2)cc1 | 102
O=C(O)c1oc2ccc(Br)cc2c1-n1cccc1 | 67*
O=C(O)COc1ccc2c(c1)oc(=O)c1ccccc12 | 90*
CCN(CC)CCCn1c(-c2ccccc2)cn2c3ccccc3nc12 | 100
Cc1ccc2oc(=O)c3cc(C(=O)N4CCN(c5ccc(F)cc5)CC4)sc3c2c1 | 101
COc1ccc(CCN(C)C(=S)NN)cc1OC | 100
O=C(NCCC1=CCCCC1)c1cc2c(s1)-c1ccccc1SC2 | 94
Cc1ccc(C)n1-c1cccc(C(=O)O)c1 | 11*
N#CC1=C(SCc2ccccc2)SC(c2ccccc2O)NC1=O (stereo not drawn) | 50*
CC(C)NC(=O)c1cc2c(s1)-c1ccccc1SC2 | 94
Cc1cc2cc(CNC(=O)/C=C\c3ccc4c(c3)OCO4)ccc2[nH]1 | 102
COC(CNC(=O)C1CCC(CNS(=O)(=O)c2ccccc2)CC1)OC (stereo not drawn) | 114
Cc1nn(CCCC(=O)NC2CCCC2)c(=O)c2nccn12 | 100
CC1N=C2c3ccccc3N=C(SCc3ccc(F)cc3)N2C1=O (stereo not drawn) | 98
CCC1CCCCN1C(=O)COC(=O)c1cccnc1Cl (stereo not drawn) | 110
COc1ccc2c(c1OC)CN(C)CCc1cc3c(cc1C(O)C2)OCO3 (stereo not drawn) | 110
Cn1c(SCC(=O)c2ccc3c(c2)OCCO3)nnc1-c1ccc2ccccc2c1 | 104
COc1ccc2nc(C)cc(Nc3ccccc3)c2c1 | 81*
SMILES | VACV E9 pol inh
O=C(Nc1ncn[nH]1)c1ccccc1O | 94
CCn1c(C(=O)O)c(CNCc2cccc(Cl)c2)c2ccc(C)cc21 | 96
O=C(Cc1ccc(-c2ccccc2)cc1)OCC(=O)N1CCCCC1 | 97
NNc1nc2c(Cl)cc(Cl)cc2s1 | 104
COc1ccc2c(c1)cc1n2CCN2CCN=C12 | 76
Cc1ccc(CN2C(=O)CSc3ccc(NC(=O)NC4CCC(C)CC4)cc32)cc1 (stereo not drawn) | 105
CC(=O)Oc1cccnc1I | 110
c1ccc(-c2nsc(NC3Cc4ccccc4C3)n2)cc1 | 100
COC(=O)c1ccc2c(c1)NC(=O)C1CCCN21 (stereo not drawn) | 94
CC(C)(C)OC(=O)Nc1cn(-c2ccccc2)nc1-c1ccccc1 | 71
NC(=S)c1cc2ccccc2oc1=O | 99
CCOc1ccc(C(=O)Nc2ccc(-c3nnc4n3CCCCC4)cc2)cc1 | 107
COc1ccc(OCC2c3cc(OC)c(OC)cc3CCN2C(=O)C(C)C)cc1 (stereo not drawn) | 96
Cc1csc2sc(C=NCc3cccs3)c(C)c12 | 63*
c1ccc2cc3c(Nc4ccc(N5CCOCC5)cc4)ccnc3cc2c1 | 67*
Cn1c(=O)oc2cc(S(=O)(=O)N3CC(=O)N(CCc4ccccc4)C(=O)C3)ccc21 | 106
CCN1/C(=C\C=C\C(=O)c2ccccc2OC)Sc2ccccc21 | 111
Cc1cc(NCCNc2ccccc2)c2ccc3ccccc3c2n1 | 72*
NCCCc1nc2cc3sc(CCCN)nc3cc2s1 | 60*
CC(NC(=O)CSc1nncn1C)c1ccccc1 (stereo not drawn) | 102
O=C(Cc1nc2ccccc2[nH]1)c1ccc(F)cc1F | 100
CCN1CCCC1CNC(=O)CCn1c(=O)c2cccn2c2cccnc21 (stereo not drawn) | 88
CCC(NCc1c(O)ccc2c3c(c(=O)oc12)CCC3)C(=O)O (stereo not drawn) | 102
CCOC(=O)c1c(-c2ccccc2)csc1N | 94
O=C1CCC(=O)N1Nc1nc2ccccc2c2nc(-c3ccccc3)nn12 | 98
SMILES | VACV E9 pol inh
Cc1cc(Nc2ccccc2)n(C(C)(C)C)n1 | 95
COc1ccc(C(=O)CSc2nc3ccccc3s2)cc1 | 90
COc1ccc(C(=O)CSc2nnc(-c3ccco3)c(-c3ccco3)n2)cc1 | 68*
O=C(NCc1ccccc1)c1cc2c(s1)-c1ccccc1SC2 | 103
CNC(=O)CC1Nc2ccccc2NC1=O (stereo not drawn) | 103
O=C(O)c1ccc(CSCc2c(F)cccc2Cl)o1 | 94
CC1SCC(=O)N(c2ccc(F)cc2F)C1=O (stereo not drawn) | 105
COc1ccc2c(=O)c(-c3ccc4c(c3)OCCO4)coc2c1 | 94
O=C(c1ccccc1)c1cc(Cl)ccc1N=Cc1ccsc1 | 96
CCOC(=O)c1cnc2c(ccc3ccccc32)c1NC1CC(C)(C)NC(C)(C)C1 | 58*
CCN1CCCC1CNC(=O)c1cc2c(s1)-c1ccccc1SC2 (stereo not drawn) | 73*
COc1ccc(N2CCN(CCCNC(=O)CN3C(=O)CCSc4ccccc43)CC2)cc1 | 102
O=C(O)c1cccc(COCC(F)(F)F)c1 | 100
C1CCC(NC2=NCCCS2)CC1 | 104
CC[C@@H]1[C@@H](O)N2C3C[C@H]1C1C(O)[C@]4(C[C@@H]12)c1ccccc1N(C)[C@@H]34 (stereo partly drawn) | 100
COc1ccc2oc3cc(C)nc(-c4ccccc4)c3c2c1 | 96
CSc1ccc(/C=C2\CC/C(=C\c3ccc(SC)cc3)C2=O)cc1 | 106
COc1ccc(OC)c(CNC(=O)CN2Cc3ccccc3C2=O)c1 | 96
Cc1ccccc1NC1=NCCS1 | 108
Cc1ccc(S(=O)(=O)Nc2c(-c3ccccc3)c3cc(C)ccc3[nH]c2=O)cc1 | 94
CCc1ccc(Nc2c3c(nc4ccccc24)CCCC3)cc1 | 91
O=C(NCCN1CCCCCC1)c1ccc2c(c1)ncn2C1CCCCC1 | 97
C[n+]1ccc(/C=C/c2ccccc2F)c2ccccc21 | 100
N#Cc1c(N)n(CCc2ccccc2)c2nc3ccccc3nc12 | 94
CN(C)CCCn1cc(C2=C(c3c[nH]c4ccccc34)C(=O)NC2=O)c2ccccc21 | 68*
SMILES | VACV E9 pol inh
COC(=O)c1ccc(CSC(=N)N)cc1 | 81*
CNN1C(=O)c2cccc3cccc(c23)C1=O | 64*
CCCNC(=O)c1cc(Cl)cc(Cl)c1 | 84
CC(=NCc1ccc(Cl)c(Cl)c1)c1ccccc1O | 100
Nc1c(C(=O)Nc2ccc(Cl)cc2)oc2ccccc12 | 100
COC(=O)CSC1=C(C#N)C(=O)NC(c2ccccc2O)S1 (stereo not drawn) | 91
COC(=O)c1ccc2nc(NC(=O)C(C)C)sc2c1 | 101
CSc1cc(-c2nccs2)[nH]n1 | 98
CSc1sc(SC)c(C[n+]2ccccc2)c1C[n+]1ccccc1 | 100
CN=C1S/C(=C\c2ccc(N3Cc4ccccc4C3)cc2)C(=O)N1C | 101
COc1cccc2sc(NC(=O)c3ccccc3Cl)nc12 | 107
Cc1c2c(cc3c4c(c(=O)oc13)CCCC4)CN(CCc1ccc(F)cc1)CO2 | 106
O=C(NC1CCN(C(=O)C2CCC2)CC1)C1CCCCC1 | 100
COc1ccc(-c2cc(=Nc3ccc(O)cc3)c3cc(C)ccc3o2)cc1 | 54*
c1ccc2sc(CCc3nc4ccccc4s3)nc2c1 | 98
CC1CCN(C(=O)c2cc3c(s2)-c2ccc(Cl)cc2SC3)CC1 | 96
CCCc1c(C(=O)NC2Cc3ccccc3C2)cnn1-c1ccccc1 | 88
NCCCc1nc2ccc(Cc3ccc4nc(CCCN)[nH]c4c3)cc2[nH]1 | 77
